Screens (PubChem BioAssay)
JMJD2C inh – inhibitors of human GASC-1 (JMJD2C) demethylase. Q9H3R0. GST-JMJD2C(1-420) H3K9me3 demethylation, DELFIA europium. inhibition, % at 2.35 µM. 330,000 tested, 0.069% active. AID 2099;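 active = more than half of a compound's replicate wells show inhibition beyond 50%, single wells judged on their own value; inconclusive = some, but no more than half, of replicates pass 50% inhibition; inactive = no replicate passes 50% inhibition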;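 note: signal counts dimethyl H3K9 product captured on neutravidin plate; 0% = median of DMSO wells and 100% = 0.3 times that DMSO median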
PolyA inhibitor – yeast polyadenylation inhibition; S. cerevisiae SKY197-pL101 polyadenylation reporter, beta-gal luminescence; efflux-impaired pdr1/pdr3 knockout yeast; score 100 = 6 SD above DMSO; activity score, % at 12 µM; 300,000 tested, 0.02% active; AID 1875;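 active = lowest replicate activity score at least 50, where 100 means six control SD above control mean; inconclusive = lowest score under 50 but half or more replicates reach 50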;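 note: yeast exposed to compound for 9 h at 30 °C; higher score means more reporter readthrough which indicates perturbed polyadenylation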
NALP1 inh – inhibitors of NALP1 inflammasome in yeast. inhibition, % at 10 µM. S. cerevisiae NALP1/ASC/caspase-1 growth, X-gal OD620, 72 h. 280,000 tested, 0.61% active; in the data active = inhibition mostly above about 24%, no sharp cut-off; inactive = mostly below about 32%
Efflux pump mplx – blocks antifungal efflux pumps in multiplex yeast assay | S. cerevisiae Candida pump triplex, Nile Red efflux | AID 485275 | inhibition, % at 10 µM | 330,000 tested, 0.44% active;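 active = plate passing quality check with inhibition over a set limit, or well fluorescence over plate mean plus 4 SD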;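 note: Nile Red retained in pooled yeast measured as flow cytometry median fluorescence; 0% = buffer negative control and 100% = Enniatin B positive control; higher means more Nile Red kept so more efflux inhibition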
NLRP3 yeast inh – NALP3 inhibition in yeast; Yeast reconstituted NLRP3/ASC/caspase-1, beta-gal luminescence, 24 h; inhibition, % at 10 µM; 330,000 tested, 0.39% active;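 active = inhibition of 50% or more; inactive = inhibition below 50%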;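 note: plate controls were induced DMSO wells for no effect and uninduced yeast grown without galactose for full effect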
HDAC3 inhib – human HDAC3 inhibition. O15379. recombinant HDAC3, fluorogenic peptide/trypsin coupled, fluorescence. inhibition, % at 8.3 µM. 320,000 tested, 0.15% active; in the data active = inhibition above about 26%, passing the limit was not always enough; inconclusive = no clear call, values can overlap the other calls
Target sequence (O15379 whole entry, looked up): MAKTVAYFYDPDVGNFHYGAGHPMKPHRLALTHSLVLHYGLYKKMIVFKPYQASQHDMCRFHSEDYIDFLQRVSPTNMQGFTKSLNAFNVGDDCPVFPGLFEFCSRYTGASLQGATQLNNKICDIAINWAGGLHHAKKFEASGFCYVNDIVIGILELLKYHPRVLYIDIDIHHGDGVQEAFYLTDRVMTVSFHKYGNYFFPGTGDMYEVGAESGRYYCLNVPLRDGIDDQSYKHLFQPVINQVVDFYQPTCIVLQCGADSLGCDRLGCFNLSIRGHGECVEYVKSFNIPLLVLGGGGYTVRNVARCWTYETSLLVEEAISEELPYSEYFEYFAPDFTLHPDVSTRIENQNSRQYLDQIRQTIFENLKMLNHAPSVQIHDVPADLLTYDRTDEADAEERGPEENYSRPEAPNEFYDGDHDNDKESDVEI
An asterisk follows results filed as active; ? = inconclusive; nt = no result given; ! = repeats disagree. The list is not random: actives were taken first. Their share in the collection is about 1.5%.

SMILES	JMJD2C inh	PolyA inhibitor	NALP1 inh	Efflux pump mplx	NLRP3 yeast inh	HDAC3 inhib
C#CCOCCOCCOCCNc1nc(N2CCN(C(=O)CCCCCCCCCCNC(=O)[C@H]([C@@H](C)CC)n3cc(CCCCN=C(N)N)nn3)CC2)nc(N2CCN(C(=O)CCCCCCCCCCNC(=O)[C@H](CCCCN)n3cc(C[C@@H](C)CC)nn3)CC2)n1	39	nt	nt	85*	19	22
CC[C@@]1(c2ccccc2)C(=O)N(C(=O)OC)N1C(=O)OC	5	-8	-9	0	13	9
COc1ccc(N2CCN(C3=CC(=O)N(c4cccc(Cl)c4)C3=O)CC2)cc1	4	16	24*	0	20	0
Cc1ccc(C2N(c3ccc(F)cc3)C(=O)C3CCCN32)cc1 (centres undefined)	13	-3	44*	0	9	-1
COCCCN(C(=S)Nc1cc(Cl)cc(Cl)c1)C(C)c1ccccn1 (centres undefined)	-1	-2	nt	0	10	4
CCn1nc(C)cc1C(=O)N1CCCC(C(=O)c2ccccc2SC)C1 (centres undefined)	2	-21	24	0	2	2
CC(=O)N1CCc2cc(S(=O)(=O)NCCC(=O)Nc3cc(C)cc(C)c3)ccc21	8	12	40*	0	14	-1
CC(=O)N1CCN(c2ccc(C(N)=O)cc2[N+](=O)[O-])CC1	-31	-2	32*	0	-6	-8
CCOc1cc(CNCCO)cc(Br)c1OCc1ccccc1Cl	-13	6	32*	0	14	-7
CCC1(CC)C(=O)N(C)C(=O)NC1=Nc1ccc(OC)cc1	-1	3	41*	0	13	1
CC1CCC(NS(=O)(=O)c2ccc(Cl)s2)CC1 (centres undefined)	nt	nt	nt	nt	44	nt
COc1ccccc1C1=NOC(COc2ccc3c(C)cc(=O)oc3c2)C1 (centres undefined)	-31	-10	40*	0	18	-2
CCOc1ccc(OCC(=O)NCCc2nc3ccccc3[nH]2)cc1	10	6	1	0	-4	7
Cc1nn(C)cc1C(C)NC(=O)c1cc(COc2ccc(F)c(F)c2)on1 (centres undefined)	-7	-13	-2	0	18	-4
O=C(c1ccc(F)cc1)N1CCC(C(=O)N2CCN(c3ncccn3)CC2)CC1	-5	nt	nt	0	11	5
O=C(C#Cc1ccccc1)Nc1ccc(F)cc1	-10	-27	5	0	7	-7
O=c1[nH]c2ccccc2c(O)c1-c1cc2ccccc2oc1=O	-1	-4	6	0	15	-3
CN(c1ccc(OCC(=O)NCCc2ccccc2)cc1)S(=O)(=O)c1ccc(Cl)cc1	-2	0	nt	0	23	-5
COc1ccc(C(=O)C2CCCN(Cc3c[nH]c4ccccc34)C2)c(OC)c1 (centres undefined)	-6	21	28*	0	14	0
Cc1ccc2[nH]c(CNC(=O)c3ccc(F)cc3)cc2c1	3	7	2	0	27	-3
COc1ccc(-c2nc(CN3CCCC(C(=O)NC4CCCC4)C3)c(C)o2)cc1 (centres undefined)	-17	14	44*	0	1	-2
Brc1ccc(/C=N/Nc2ncnc3c2cnn3Cc2ccccc2)cc1	0	-11	30*	0	13	6
Cc1ccc(-c2cnc(SCC(=O)N3CCCc4ccccc43)n2C)cc1	-2	nt	-9	0	22	6
Cc1cc(C(=O)Nc2cccc(C(=O)O)c2)c(C)o1	2	-12	0	0	-2	13
COc1ccc(N2CSC3=C(C#N)C(c4cccc(OC)c4OC)CC(=O)N3C2)cc1 (centres undefined)	-7	-18	-17	0	32	56*
SMILES	JMJD2C inh	PolyA inhibitor	NALP1 inh	Efflux pump mplx	NLRP3 yeast inh	HDAC3 inhib
CNC(=O)Nc1ccc2snnc2c1	-10	-2	34*	0	20	-4
C=CCNc1nc(N)c([N+](=O)[O-])c(Nc2cccc(Cl)c2)n1	2	-7	3	0	19	7
O=C(COC(=O)c1ccccc1C(=O)c1ccc(Cl)c([N+](=O)[O-])c1)NC1CCCCCC1	11	-6	36*	0	-3	0
Clc1ccc(-c2cnc(Oc3ccccc3)nc2)cc1	5	8	39*	0	-9	nt
Cc1ccc(C(=O)N2CCN(c3ccccc3Cl)CC2)cc1[N+](=O)[O-]	7	-55	38*	0	11	9
Cc1noc(C)c1S(=O)(=O)Nc1ccc(C(=O)N2CCN(c3cccc(Cl)c3)CC2)cc1	5	-4	6	0	1	-1
O=C(CN1C(=O)CSc2ccc(S(=O)(=O)N3CCOCC3)cc21)NCCCN1CCCCC1	12	-3	12	0	1	-3
COc1ccc(NC(=O)CS(=O)(=O)Cc2nc(-c3ccc(C)cc3)oc2C)cc1	6	-13	45*	0	-3	-2
COc1cc(OC)cc(-c2nc3ccccc3c(=O)n2OC(=O)c2ccc(Br)cc2)c1	-7	11	19	0	18	2
O=C(Nc1cccc(N=Cc2cc(Cl)cc(Br)c2O)c1)c1ccco1	3	-23	12	0	4	-9
COc1ccc(CCNCc2ccc(OCC(=O)N3CCCCC3)c(OC)c2)cc1OC	-11	-3	34*	0	-3	-2
Cc1ccc(CNC(=O)C(N=C2NS(=O)(=O)c3ccccc32)C(C)C)cc1 (centres undefined)	17	nt	nt	0	22	0
Cc1c(CC(=O)O)c(=O)oc2c(C)c(OCc3nn[nH]n3)ccc12	0	?	37*	0	-1	-38
CC(CN1CCCC1)OC(=O)COc1ccccc1 (centres undefined)	50*	-5	1	0	7	15
CC1CCCCN1C(=O)COC(=O)c1ccc(=O)n(Cc2ccccc2)n1 (centres undefined)	2	16	nt	0	18	-6
Cc1nc2c(=O)n(C)c(=O)n(C)c2nc1Cl	7	-13	94*	0	nt	-12
Nc1cc(OC(=O)c2ccc(F)cc2)nn1S(=O)(=O)c1ccccc1	-7	6	8	0	7	59*
COc1ccc(N)cc1-n1c(C)ccc1C	61	8	-8	0	16	-5
Cc1cc(NC(=O)CN2C(=O)CC(c3ccco3)Sc3ccccc32)no1 (centres undefined)	-20	13	17	0	9	41*
CC(C)Cn1c(N)c(C(=O)CSc2nnc(-c3ccco3)n2C)c(=O)n(C)c1=O	4	nt	nt	0	18	-3
Cc1nc2ccc(Cl)cc2c(-c2ccccc2Cl)c1CC(=O)O	-4	9	12	0	-2	-1
Cn1c(=O)[nH]c(=O)c2c1nc(SCC(=O)O)n2CCc1ccccc1	35	23	-9	0	9	37*
CCc1ccc(-c2nc(CN3CCCC(C(=O)NCCc4ccc(OC)c(OC)c4)C3)c(C)o2)cc1 (centres undefined)	13	23	12	0	0	-2
CS(=O)(=O)n1nc(OC(=O)c2cccs2)cc1N	6	-6	3	nt	-7	93*
Cn1c(O)c(N=NC(=O)CNC(=O)/C=C/c2ccccc2)c2ccccc21	-1	13	37*	0	-3	9
Nc1ccccc1NC(=O)c1ccccc1	-7	4	17	0	16	75*
